Assay results taken from PubChem BioAssay AID1159580 (chemical genetic matrix, 2015).
Where “and” joins values, the source holds several entries; their conditions need not be identical. Identical values can stand only once. In all, about 5,500 compounds went through this assay and about 2,000 (36%) were called active. Roughly 18% stayed inconclusive and do not appear here. Cut-off read from the data, not from the text of the source: active = normalized growth mostly below about 0.91 (no sharp cut-off); inconclusive = no clear call, values can overlap the other calls; inactive = mostly above about 0.92. Some of the results follow.

Assay: chemical genetic growth profiling, strain panel (AID 1159580);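 note: tested at 20 µM; growth read once vehicle control cultures reached saturation at 30 °C; 1 = growth at the plate median or of vehicle wells; lower values mean less growth of the strain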
Conditions: S. cerevisiae deletion strains, growth OD

Measured: normalized growth

C[C@H]1O[C@@H](O[C@H]2[C@@H](O)C[C@H](O[C@H]3[C@@H](O)C[C@H](O[C@H]4CC[C@]5(C)C6C[C@@H](O)[C@]7(C)[C@@H](C8=CC(=O)OC8)CC[C@]7(O)C6CC[C@@H]5C4)O[C@@H]3C)O[C@@H]2C)C[C@H](O)[C@@H]1O (stereo partly drawn)
inactive: locus YAL013W, strain DEP1, hits give low values 0.992 | locus YAL021C, strain ccr4, hits give low values 0.982 | locus YAL026C, strain drs2, hits give low values 1.01 | locus YAL030W, strain snc1, hits give low values 0.991 | locus YBL061C, strain skt5, hits give low values 0.99 | locus YBR009C, strain hhf1, hits give low values 1.08 | locus YBR021W, strain FUR4, hits give low values 1.01 | locus YBR023C, strain chs3, hits give low values 0.994 | locus YBR171W, strain sec66, hits give low values 0.984 | locus YBR229C, strain ROT2, hits give low values 1 | locus YBR231C, strain swc5, hits give low values 0.989 | locus YBR279W, strain paf1, hits give low values 0.996 | locus YCL011C, strain gbp2, hits give low values 0.967 | locus YCL016C, strain dcc1, hits give low values 0.992 | locus YCL029C, strain bik1, hits give low values 0.977 | locus YCL061C, strain MRC1, hits give low values 1.01 | locus YCL069W, strain vba3, hits give low values 0.991 | locus YCR088W, strain abp1, hits give low values 0.997 | locus YDL005C, strain med2, hits give low values 0.98 | locus YDL035C, strain GPR1, hits give low values 0.987 | locus YDL040C, strain nat1, hits give low values 0.999 | locus YDL074C, strain BRE1, hits give low values 0.982 | locus YDL101C, strain DUN1, hits give low values 1.01 | locus YDL134C, strain PPH21, hits give low values 1.03 | locus YDL185W, strain tfp1, hits give low values 0.955 | locus YDL192W, strain arf1, hits give low values 0.983 | locus YDR001C, strain nth1, hits give low values 0.982 | locus YDR069C, strain doa4, hits give low values 0.996 | locus YDR101C, strain arx1, hits give low values 0.982 | locus YDR137W, strain rgp1, hits give low values 0.978 | locus YDR150W, strain NUM1, hits give low values 0.991 | locus YDR159W, strain sac3, hits give low values 1.02 | locus YDR162C, strain NBP2, hits give low values 1.03 | locus YDR195W, strain ref2 0.987 | locus YDR297W, strain sur2, hits give low values 0.987 | locus YDR318W, strain mcm21, hits give low values 1 | locus YDR334W, strain swr1, hits give low values 0.957 | locus YDR335W, strain msn5, hits give low values 0.98 | locus YDR388W, hits give low values 0.984 | locus YDR392W, strain spt3, hits give low values 0.975 | locus YDR502C, strain sam2, hits give low values 1.01 | locus YEL003W, strain gim4, hits give low values 0.997 | locus YEL037C, strain rad23, hits give low values 1 | locus YEL061C, strain CIN8 (second series), hits give low values 0.992 | locus YEL061C, strain CIN8, hits give low values 1 | locus YER015W, strain faa2, hits give low values 1.01 | locus YER016W, strain bim1, hits give low values 0.987 | locus YER110C, hits give low values 0.961 | locus YER111C, strain swi4, hits give low values 1.01 | locus YER155C, strain BEM2 (second series), hits give low values 1.04 | locus YER155C, strain BEM2, hits give low values 0.986 | locus YER167W, strain BCK2, hits give low values 0.992 | locus YFR010W, strain ubp6, hits give low values 1 | locus YGL078C, strain dbp3, hits give low values 1 | locus YGL086W, strain mad1, hits give low values 0.969 | locus YGL167C, strain pmr1, hits give low values 0.998 | locus YGL173C, strain kem1, hits give low values 0.981 | locus YGL227W, strain vid30, hits give low values 0.99 | locus YGL240W, strain doc1, hits give low values 0.973 | locus YGL248W, strain PDE1, hits give low values 1.02 | locus YGL253W, strain hxk2, hits give low values 0.957 | locus YGR135W, strain pre9, hits give low values 1.01 | locus YGR252W, strain gcn5, hits give low values 1.09 | locus YHR013C, strain ard1, hits give low values 0.977 | locus YHR027C, strain rpn1, hits give low values 0.976 | locus YHR030C, strain SLT2, hits give low values 0.983 and 1.05 | locus YHR079C, strain IRE1 (second series), hits give low values 0.982 | locus YHR079C, strain IRE1, hits give low values 1.06 | locus YHR094C, strain hxt1, hits give low values 0.973 | locus YHR129C, strain ARP1, hits give low values 0.993 | locus YHR142W, strain chs7, hits give low values 0.964 | locus YHR200W, strain rpn10, hits give low values 0.97 | locus YIL066C, strain RNR3, hits give low values 1 | locus YIL073C, strain SPO22, hits give low values 0.937 | locus YIL125W, strain kgd1, hits give low values 0.941 | locus YIR030C, strain dcg1, hits give low values 0.99 | locus YJL092W, strain hpr5, hits give low values 0.996 | locus YJL095W, strain BCK1 (second series), hits give low values 0.976 | locus YJL095W, strain BCK1, hits give low values 1.02 and 1.06 | locus YJL115W, strain asf1, hits give low values 0.984 | locus YJL129C, strain trk1, hits give low values 0.979 | locus YJL134W, strain LCB3, hits give low values 0.985 | locus YJL154C, strain vps35, hits give low values 0.977 | locus YJL164C, strain tpk1, hits give low values 1.02 | locus YJL166W, strain qcr8, hits give low values 0.939 | locus YJL168C, strain set2, hits give low values 0.998 | locus YJL187C, strain SWE1 (second series), hits give low values 1.02 | locus YJL187C, strain SWE1, hits give low values 0.993
